Measurements reported in PubChem BioAssay AID1159580 (chemical genetic matrix, 2015).
Screen size: about 5,500 compounds; about 2,000 (36%) were called active. Another 18% or so got no clear call; they are omitted. The list shows a part of the results. Unmarked numbers belong to inactive results. No stated cut-off is given here; in the data, active means normalized growth mostly below about 0.91 (no sharp cut-off); inconclusive means no clear call, values can overlap the other calls; inactive means mostly above about 0.92.

Test: chemical genetic growth profiling, strain panel (AID 1159580);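 further: tested at 20 µM; growth read once vehicle control cultures reached saturation at 30 °C; 1 = growth at the plate median or of vehicle wells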
Settings: growth OD
[1] = S. cerevisiae deletion strains, locus YAL013W, strain DEP1, stronger effect = lower value
[2] = S. cerevisiae deletion strains, locus YBR229C, strain ROT2, stronger effect = lower value
[3] = S. cerevisiae deletion strains, locus YCL061C, strain MRC1, stronger effect = lower value
[4] = S. cerevisiae deletion strains, locus YDL101C, strain DUN1, stronger effect = lower value
[5] = S. cerevisiae deletion strains, locus YDL134C, strain PPH21, stronger effect = lower value
[6] = S. cerevisiae deletion strains, locus YDR150W, strain NUM1, stronger effect = lower value
[7] = S. cerevisiae deletion strains, locus YEL061C, strain CIN8, stronger effect = lower value
[8] = S. cerevisiae deletion strains, locus YGR078C, strain PAC10, stronger effect = lower value
[9] = S. cerevisiae deletion strains, locus YHR030C, strain SLT2, stronger effect = lower value
[10] = S. cerevisiae deletion strains, locus YHR087W, strain rtc3, stronger effect = lower value
[11] = S. cerevisiae deletion strains, locus YJL187C, strain SWE1, stronger effect = lower value
[12] = S. cerevisiae deletion strains, locus YJR043C, strain POL32, stronger effect = lower value
[13] = S. cerevisiae deletion strains, locus YJR075W, strain HOC1, stronger effect = lower value
[14] = S. cerevisiae deletion strains, locus YLR039C, strain RIC1, stronger effect = lower value
[15] = S. cerevisiae deletion strains, locus YLR058C, strain SHM2 (second series), stronger effect = lower value
[16] = S. cerevisiae deletion strains, locus YLR085C, strain ARP6, stronger effect = lower value
[17] = S. cerevisiae deletion strains, locus YLR262C, strain YPT6, stronger effect = lower value
[18] = S. cerevisiae deletion strains, locus YML094W, strain GIM5, stronger effect = lower value
[19] = S. cerevisiae deletion strains, locus YMR219W, strain ESC1, stronger effect = lower value
[20] = S. cerevisiae deletion strains, locus YMR263W, strain SAP30, stronger effect = lower value
[21] = S. cerevisiae deletion strains, locus YMR307W, strain GAS1, stronger effect = lower value
[22] = S. cerevisiae deletion strains, locus YNL153C, strain GIM3, stronger effect = lower value
[23] = S. cerevisiae deletion strains, locus YNL298W, strain CLA4 (second series), stronger effect = lower value
[24] = S. cerevisiae deletion strains, locus YNL322C, strain KRE1, stronger effect = lower value
[25] = S. cerevisiae deletion strains, locus YNR030W, strain Alg12, stronger effect = lower value
[26] = S. cerevisiae deletion strains, locus YOL006C, strain TOP1, stronger effect = lower value
[27] = S. cerevisiae deletion strains, locus YPL055C, strain LGE1, stronger effect = lower value
[28] = S. cerevisiae deletion strains, locus YPL241C, strain CIN2, stronger effect = lower value
[29] = S. cerevisiae deletion strains, locus YPR135W, strain CTF4, stronger effect = lower value
[30] = S. cerevisiae strains, strain wild type, stronger effect = lower value
[31] = S. cerevisiae deletion strains, locus YKL190W, strain CNB1, stronger effect = lower value

COC(=O)c1cccnc1Sc1ccc(C)cc1
normalized growth [1]: 0.947
normalized growth [2]: 0.97
normalized growth [3]: 0.968
normalized growth [4]: 0.991
normalized growth [5]: 0.958
normalized growth [6]: 0.904
normalized growth [7]: 0.956
normalized growth [8]: 0.954
normalized growth [9]: 0.432 (active)
normalized growth [10]: 0.974
normalized growth [11]: 0.967
normalized growth [12]: 0.95
normalized growth [13]: 0.989
normalized growth [14]: 0.913
normalized growth [15]: 0.966
normalized growth [16]: 0.666 (active)
normalized growth [17]: 0.961
normalized growth [18]: 0.97
normalized growth [19]: 0.958
normalized growth [20]: 0.962
normalized growth [21]: 0.686
normalized growth (S. cerevisiae deletion strains, locus YNL128W, strain TEP1, stronger effect = lower value): 0.98
normalized growth [22]: 0.991
normalized growth [23]: 0.917
normalized growth [24]: 0.965
normalized growth [25]: 0.928
normalized growth [26]: 0.684 (active)
normalized growth [27]: 0.812
normalized growth [28]: 0.769 (active)
normalized growth [29]: 0.61 (active)
normalized growth [30]: 0.965

CC(C)(C)c1ccc(Oc2ncccc2NC(=O)c2ccccc2C(F)(F)F)cc1
normalized growth [1]: 0.986
normalized growth [2]: 1.01
normalized growth [4]: 1.02
normalized growth [5]: 0.996
normalized growth [6]: 1.06
normalized growth [7]: 1
normalized growth [8]: 0.992
normalized growth [9]: 0.934
normalized growth [10]: 1
normalized growth [11]: 0.998
normalized growth [12]: 0.948
normalized growth [13]: 0.988
normalized growth [31]: 1
normalized growth [14]: 0.982
normalized growth [15]: 0.986
normalized growth [16]: 0.972
normalized growth [17]: 0.967
normalized growth [18]: 1.03
normalized growth [19]: 0.999
normalized growth [20]: 1.01
normalized growth [21]: 0.876
normalized growth [22]: 1
normalized growth [23]: 0.987
normalized growth [24]: 1
normalized growth [25]: 0.993
normalized growth [27]: 0.996
normalized growth [28]: 0.987
normalized growth [29]: 0.984

Cc1ccc(Sc2ncccc2NS(=O)(=O)c2ccc(Cl)cc2)cc1
normalized growth (S. cerevisiae deletion strains, locus YAR019C, strain CDC15, stronger effect = lower value): 0.933
normalized growth (S. cerevisiae deletion strains, locus YBL105C, strain PKC1, stronger effect = lower value): 0.924
normalized growth (S. cerevisiae deletion strains, locus YBR135W, strain CKS1, stronger effect = lower value): 0.935
normalized growth (S. cerevisiae deletion strains, locus YBR136W, strain MEC1, stronger effect = lower value): 0.922
normalized growth (S. cerevisiae deletion strains, locus YBR160W, strain CDC28, stronger effect = lower value): 0.934
normalized growth (S. cerevisiae deletion strains, locus YDL017W, strain CDC7, stronger effect = lower value): 0.937
normalized growth (S. cerevisiae deletion strains, locus YDL028C, strain MPS1, stronger effect = lower value): 0.932
normalized growth [4]: 0.947
normalized growth (S. cerevisiae deletion strains, locus YDL108W, strain KIN28, stronger effect = lower value): 0.919
normalized growth (S. cerevisiae deletion strains, locus YDL132W, strain cdc53, stronger effect = lower value): 0.932
normalized growth (S. cerevisiae deletion strains, locus YDL214C, strain PRR2, stronger effect = lower value): 0.852
normalized growth (S. cerevisiae deletion strains, locus YDR052C, strain DBF4, stronger effect = lower value): 0.952
normalized growth (S. cerevisiae deletion strains, locus YDR054C, strain cdc34, stronger effect = lower value): 0.922
normalized growth (S. cerevisiae deletion strains, locus YDR226W, strain ADK1, stronger effect = lower value): 0.938
normalized growth (S. cerevisiae deletion strains, locus YDR477W, strain SNF1, stronger effect = lower value): 0.881
normalized growth (S. cerevisiae deletion strains, locus YER123W, strain YCK3, stronger effect = lower value): 0.823
normalized growth (S. cerevisiae deletion strains, locus YER133W, strain GLC7, stronger effect = lower value): 0.855
normalized growth (S. cerevisiae deletion strains, locus YFL009W, strain cdc4, stronger effect = lower value): 0.935
normalized growth (S. cerevisiae deletion strains, locus YFL029C, strain CAK1, stronger effect = lower value): 0.931
normalized growth (S. cerevisiae deletion strains, locus YFR003C, strain YPI1, stronger effect = lower value): 0.929
normalized growth (S. cerevisiae deletion strains, locus YFR019W, strain FAB1, stronger effect = lower value): 0.923
normalized growth (S. cerevisiae deletion strains, locus YFR028C, strain CDC14, stronger effect = lower value): 0.926
normalized growth (S. cerevisiae deletion strains, locus YGR040W, strain KSS1, stronger effect = lower value): 0.858
normalized growth (S. cerevisiae deletion strains, locus YGR052W, strain FMP48, stronger effect = lower value): 0.907
normalized growth (S. cerevisiae deletion strains, locus YGR092W, strain DBF2, stronger effect = lower value): 0.826
normalized growth [9]: 0.839 (active)
normalized growth (S. cerevisiae deletion strains, locus YHR079C, strain IRE1, stronger effect = lower value): 0.87
normalized growth (S. cerevisiae deletion strains, locus YHR082C, strain KSP1, stronger effect = lower value): 0.845
normalized growth (S. cerevisiae deletion strains, locus YHR205W, strain SCH9, stronger effect = lower value): 0.852
normalized growth (S. cerevisiae deletion strains, locus YIL147C, strain SLN1, stronger effect = lower value): 0.917
normalized growth (S. cerevisiae deletion strains, locus YJL095W, strain BCK1, stronger effect = lower value): 0.909
normalized growth (S. cerevisiae deletion strains, locus YJL128C, strain PBS2, stronger effect = lower value): 0.88
normalized growth (S. cerevisiae deletion strains, locus YJL157C, strain FAR1, stronger effect = lower value): 0.856
normalized growth (S. cerevisiae deletion strains, locus YJR016C, strain ILV3, stronger effect = lower value): 0.919
normalized growth (S. cerevisiae deletion strains, locus YJR066W, strain TOR1 (second series), stronger effect = lower value): 0.851
normalized growth (S. cerevisiae deletion strains, locus YJR066W, strain TOR1, stronger effect = lower value): 0.882
normalized growth (S. cerevisiae deletion strains, locus YKL048C, strain ELM1, stronger effect = lower value): 0.888
normalized growth (S. cerevisiae deletion strains, locus YKL067W, strain YNK1, stronger effect = lower value): 0.894
normalized growth (S. cerevisiae deletion strains, locus YKL101W, strain HSL1, stronger effect = lower value): 0.884
normalized growth (S. cerevisiae deletion strains, locus YKL193C, strain SDS22, stronger effect = lower value): 0.932
normalized growth (S. cerevisiae deletion strains, locus YKL203C, strain TOR2, stronger effect = lower value): 0.928
normalized growth (S. cerevisiae deletion strains, locus YLR113W, strain HOG1, stronger effect = lower value): 0.809 (active)
normalized growth (S. cerevisiae deletion strains, locus YLR133W, strain CKI1, stronger effect = lower value): 0.894
normalized growth (S. cerevisiae deletion strains, locus YLR403W, strain SFP1, stronger effect = lower value): 0.861
normalized growth (S. cerevisiae deletion strains, locus YML070W, strain DAK1, stronger effect = lower value): 0.849
normalized growth (S. cerevisiae deletion strains, locus YMR001C, strain CDC5, stronger effect = lower value): 0.928
normalized growth (S. cerevisiae deletion strains, locus YMR205C, strain PFK2 (second series), stronger effect = lower value): 0.888
normalized growth (S. cerevisiae deletion strains, locus YMR277W, strain FCP1, stronger effect = lower value): 0.934
normalized growth (S. cerevisiae deletion strains, locus YNL006W, strain LST8, stronger effect = lower value): 0.947
normalized growth (S. cerevisiae deletion strains, locus YNL020C, strain ARK1, stronger effect = lower value): 0.879
normalized growth (S. cerevisiae deletion strains, locus YNL161W, strain CBK1, stronger effect = lower value): 0.929
normalized growth (S. cerevisiae deletion strains, locus YNL183C, strain NPR1, stronger effect = lower value): 0.897
normalized growth (S. cerevisiae deletion strains, locus YNL207W, strain RIO2, stronger effect = lower value): 0.924
normalized growth (S. cerevisiae deletion strains, locus YNL222W, strain SSU72, stronger effect = lower value): 0.933
normalized growth (S. cerevisiae deletion strains, locus YNL307C, strain MCK1 (second series), stronger effect = lower value): 0.885
normalized growth (S. cerevisiae deletion strains, locus YOL078W, strain AVO1, stronger effect = lower value): 0.94
normalized growth (S. cerevisiae deletion strains, locus YOL136C, strain PFK27, stronger effect = lower value): 0.854
normalized growth (S. cerevisiae deletion strains, locus YOR061W, strain CKA2, stronger effect = lower value): 0.85
normalized growth (S. cerevisiae deletion strains, locus YOR119C, strain RIO1, stronger effect = lower value): 0.912
normalized growth (S. cerevisiae deletion strains, locus YOR231W, strain MKK1, stronger effect = lower value): 0.891
normalized growth (S. cerevisiae deletion strains, locus YOR329C, strain SCD5, stronger effect = lower value): 0.929
normalized growth (S. cerevisiae deletion strains, locus YPL031C, strain PHO85, stronger effect = lower value): 0.866
normalized growth (S. cerevisiae deletion strains, locus YPL153C, strain RAD53, stronger effect = lower value): 0.863
normalized growth (S. cerevisiae deletion strains, locus YPL204W, strain HRR25, stronger effect = lower value): 0.884
normalized growth (S. cerevisiae deletion strains, locus YPL209C, strain IPL1, stronger effect = lower value): 0.934
normalized growth (S. cerevisiae deletion strains, locus YPL256C, strain CLN2, stronger effect = lower value): 0.827 (active)
normalized growth (S. cerevisiae deletion strains, locus YPR025C, strain CCL1, stronger effect = lower value): 0.933
normalized growth (S. cerevisiae deletion strains, locus YPR106W, strain ISR1, stronger effect = lower value): 0.925
normalized growth (S. cerevisiae deletion strains, locus YPR111W, strain DBF20, stronger effect = lower value): 0.924
normalized growth (S. cerevisiae deletion strains, strain NNK1, stronger effect = lower value): 0.92
normalized growth (S. cerevisiae deletion strains, strain TSCII, stronger effect = lower value): 0.928

Cc1ccc(SC(=O)c2cccnc2Oc2ccccc2)cc1
normalized growth [1]: 0.972
normalized growth [2]: 0.988
normalized growth [3]: 0.989
normalized growth [4]: 1.03
normalized growth [5]: 0.983
normalized growth [6]: 1.02
normalized growth [7]: 0.965
normalized growth [8]: 0.992
normalized growth [9]: 0.815
normalized growth [10]: 0.953
normalized growth [11]: 0.98
normalized growth [12]: 0.992
normalized growth [13]: 0.985
normalized growth [14]: 0.723 (active)
normalized growth [15]: 0.992
normalized growth [16]: 0.818
normalized growth [17]: 0.679 (active)
normalized growth [18]: 0.949
normalized growth [19]: 0.993
normalized growth [20]: 0.984
normalized growth [22]: 0.982
normalized growth [23]: 0.925
normalized growth [24]: 0.983
normalized growth [25]: 0.91
normalized growth [27]: 0.939
normalized growth [28]: 0.94
normalized growth [29]: 0.723
normalized growth [30]: 0.952

CCSc1ncccc1C(=O)N[C@@H](CCSC)C(=O)OC
normalized growth [1]: 0.994
normalized growth [2]: 0.996
normalized growth [4]: 0.98
normalized growth [6]: 0.906
normalized growth [7]: 1.02
normalized growth [8]: 0.993
normalized growth (S. cerevisiae deletion strains, locus YGR229C, strain SMI1, stronger effect = lower value): 1
normalized growth [9]: 0.979
normalized growth [10]: 1
normalized growth [12]: 0.98
normalized growth [13]: 1.01
normalized growth [31]: 1.01
normalized growth [14]: 1
normalized growth [15]: 1.01
normalized growth [16]: 1.04
normalized growth [17]: 1.02
normalized growth [18]: 1.03
normalized growth [19]: 1.01
normalized growth [20]: 1.01
normalized growth [21]: 1.02
normalized growth [22]: 0.999
normalized growth [23]: 1.01
normalized growth [24]: 1.01
normalized growth [25]: 0.997
normalized growth [26]: 1
normalized growth [27]: 1.09
normalized growth [28]: 1.01
normalized growth [29]: 0.91
normalized growth [30]: 1
